The whole screen tested about 330,000 compounds, of which about 5,800 (1.8%) were called active.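 How the source made its calls: active means inhibition above about 50% at the single tested dose (limit read from the data); inactive means the rest.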 The list comes from a sample in which actives are over-represented; it also holds similar structures and randomly drawn compounds.
What follows are compounds tested against Sentrin-specific protease 6 (Homo sapiens) (UniProt Q9GZR1) (assay: SENP6 protease inhibitors, primary screen, biochemical, luminescence, uHTS (AID 2599;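 further: plate controls were DMSO wells with enzyme for no effect and DMSO wells lacking enzyme for full effect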)). Conditions: Recombinant SENP6 catalytic domain, aminoluciferin luminescence; at 10 µM; hits give high values.
Sentrin-specific protease 6 (Homo sapiens), sequence (Q9GZR1 628-1112 limits assumed): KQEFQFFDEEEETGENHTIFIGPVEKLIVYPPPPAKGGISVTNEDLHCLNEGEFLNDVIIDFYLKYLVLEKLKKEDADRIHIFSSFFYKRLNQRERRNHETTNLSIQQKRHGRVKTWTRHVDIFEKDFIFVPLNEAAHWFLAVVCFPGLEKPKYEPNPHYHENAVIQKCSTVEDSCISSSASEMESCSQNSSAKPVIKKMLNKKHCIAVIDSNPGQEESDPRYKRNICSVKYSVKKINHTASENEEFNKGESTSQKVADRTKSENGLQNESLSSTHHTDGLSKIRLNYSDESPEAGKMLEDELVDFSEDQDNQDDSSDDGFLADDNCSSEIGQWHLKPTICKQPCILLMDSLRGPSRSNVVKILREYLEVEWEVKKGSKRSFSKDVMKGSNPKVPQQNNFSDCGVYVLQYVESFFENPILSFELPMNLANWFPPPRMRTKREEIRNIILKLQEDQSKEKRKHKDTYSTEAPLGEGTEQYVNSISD

Structure (SMILES) | inhibition
Cc1ccnc(NC(=O)CNC(=O)c2ccccc2)c1 | 6.25% (inactive)
Brc1ccc(-c2noc(-c3ccccc3)n2)o1 | -29.7% (inactive)
CSc1ccc(/C=N\NC(=O)CC(=O)NC(C)C)cc1 | -5.21% (inactive)
CCOc1ccc(CN2CCN(CCCc3ccccc3)C(CCO)C2)cc1 (stereo unspecified) | 9.84% (inactive)
C=C1c2c(Cl)ccc(O)c2C(O)=C2C(=O)[C@]3(O)C(O)=C(C(N)=O)C(=O)[C@@H](N(C)C)[C@@H]3[C@@H](O)C12 (stereo partly specified) | 1.61% (inactive)
O=C(NNS(=O)(=O)c1ccc(F)cc1)C1CCCCC1 | -3.19% (inactive)
CC(=NCc1ccco1)C1=C(O)c2ccccc2C1=O | 18.6% (inactive)
Cc1ccccc1C(OCCN(C)C)C1CCCCC1 (stereo unspecified) | -10.8% (inactive)
CCOC(=O)c1cccc(NC(=O)c2ccc(F)cc2F)c1 | 53.3% (active)
O=C(Nc1cc2ccccc2oc1=O)C1CCCCC1 | 62.5% (active)
O=c1cc(Cl)c2ccccc2n1-c1ccccc1 | -18.3% (inactive)
C[C@H](NC(=O)C1CC(=O)N(c2ccc3c(c2)OCCO3)C1)C(=O)N1CCC(C(=O)O)CC1 (stereo partly specified) | -10.8% (inactive)
C#CCOc1ccccc1/C=C1/C(=O)ON=C1C | 9.07% (inactive)
COCn1c(COc2ccccc2)nc2ccccc21 | -7.24% (inactive)
O=C(Nc1ccc(N2CCOCC2)cc1)c1cccc(S(=O)(=O)N2CCOCC2)c1 | -0.135% (inactive)
O=C(CCC(=O)OCC(F)(F)C(F)F)NCc1ccccc1 | -6.23% (inactive)
Cc1[nH][nH]c(=O)c1C(c1ccc(-c2ccc(Cl)cc2)o1)c1c(C)[nH][nH]c1=O | 53.1% (active)
O=C(CC1C(=O)NCCN1C(=O)c1ccc([N+](=O)[O-])cc1)Nc1cccc(Cl)c1 (stereo unspecified) | -13.3% (inactive)
Cc1ccc(-c2nc3ccccc3[nH]2)cc1N | 91% (active)
Cc1cccc(OCCC(=O)Nc2ccccc2C(N)=O)c1 | -32.4% (inactive)
Cc1c(Cl)c([N+](=O)[O-])nn1CC(=O)NCCCN1CCOCC1 | -13.8% (inactive)
O=C(N/N=C/c1ccc([N+](=O)[O-])cc1)C(=O)N1CCCC1 | -54.5% (inactive)
COCCN(CCOC)c1nc(N)c2c(N)nc3c(c2c1C#N)CC(=O)N3Cc1ccc(Cl)cc1 | 81.3% (active)
Cc1ccnc(NC(=O)c2ccoc2C)c1 | 88.3% (active)

Structure (SMILES) | inhibition
Cc1ccc(NC(=O)C(=O)NCC2CCN(C(=O)c3cccc([N+](=O)[O-])c3)CC2)cc1 | 0.692% (inactive)
C=CCC(C(=O)c1ccccc1)[N+](C)(C)CC=C (stereo unspecified) | -7.76% (inactive)
CCOC(=O)C1(Cc2ccccc2C)CCCN(C(=O)CCc2c(C)noc2C)C1 (stereo unspecified) | 9.37% (inactive)
O=C(Cc1ccc(Cl)cc1)NCc1nc(-c2ccccc2)no1 | -9.63% (inactive)
COc1ccc(S(=O)(=O)N2CCOC23CCN(S(=O)(=O)c2ccc([N+](=O)[O-])cc2)CC3)cc1 | -0.227% (inactive)
CCC(=O)Nc1ccc(C(=O)Nc2cccc(OC)c2)cc1 | 51.2% (active)
O=C(Nc1ccccc1F)c1ccc2c(c1)OCO2 | 71.4% (active)
O=C(COC(=O)c1ccccn1)Nc1cccc2ccccc12 | -9.05% (inactive)
CCOC(=O)c1c(/N=C/c2cc(C)ccc2O)sc2c1CCC2 | 6.68% (inactive)
COc1cc(/C=N/NC(=O)CCc2n[nH]c(=O)[nH]c2=O)ccc1O | -10.3% (inactive)
Clc1ccc(-n2nnnc2-c2cnc(-c3ccccn3)nc2-c2cccs2)cc1 | 1.6% (inactive)
COc1ccc(CNC(=O)C(c2ccc(O)cc2)N(Cc2ccco2)C(=O)c2snc(C(N)=O)c2N)cc1 (stereo unspecified) | -5.39% (inactive)
COC(=O)c1c(CCl)noc1C(=O)NC(C)C | 15.8% (inactive)
O=C(O)CSc1nccn1-c1cccc(Cl)c1 | -22.5% (inactive)
CCCCC(O)(CCCC)C(=O)NN(C(=O)CCl)c1ccccc1 | -17.7% (inactive)
Cc1cc(NC(=O)c2ccc(F)cc2)ccc1NC(=O)c1ccco1 | 43.7% (inactive)
CN1C/C(=C/c2cccs2)C(=O)/C(=C\c2cccs2)C1 | 8.32% (inactive)
Cc1nn(CC(=O)NC2CCCCC2)c(=O)c2cccn12 | 9.49% (inactive)
Cc1cc(C)n2nc(C(=O)Nc3cccc(S(=O)(=O)N4CCOCC4)c3)nc2n1 | -2.51% (inactive)
Cc1ccc(-n2[nH]c(C)c(/C=N/NC(=O)c3cccc([N+](=O)[O-])c3)c2=O)cc1C | 27.4% (inactive)
O=c1c(-c2ccccc2Cl)c[nH]n1-c1ccccc1 | 5.63% (inactive)
CCOC(=O)C1(Cc2ccccc2C(F)(F)F)CCN(C(=O)c2cc(C)n(C)n2)CC1 | -1.7% (inactive)
COc1ccc(C(=O)Nc2nc(-c3ccc(OC)cc3)c(-c3ccc([N+](=O)[O-])cc3)s2)cc1 | -31.8% (inactive)
CCCOc1ccc(C(=O)NCCc2ccccc2)cc1 | 76.4% (active)

Structure (SMILES) | inhibition
O=c1c(-c2cccc(Cl)c2)c[nH]n1-c1ccccc1 | 50.4% (active)
Cc1ccc(NC(=O)C2CC2)cc1S(=O)(=O)N1CCOCC1 | -10.6% (inactive)
O=C(Nc1nnc(C2CC2)s1)c1ccccn1 | 69.2% (active)
Oc1ccccc1-c1cc(-c2ccc(Cl)cc2)n[nH]1 | 89.2% (active)
O=C(NCC1CCCO1)c1ccc(S(=O)(=O)Nc2ccc(F)cc2)cc1 (stereo unspecified) | -0.148% (inactive)
O=C(Nc1cccc2cccnc12)c1cccc(Cl)c1 | 38.9% (inactive)
Cc1c(NC(=O)CSCc2ccccc2)cccc1C(=O)O | 9.84% (inactive)
O=C(Nc1cccc(O)c1)c1ccc(C(=O)c2ccccc2)o1 | 2.68% (inactive)
O=C(Nc1cccnc1Cl)c1cc(-c2ccccc2O)on1 | 17.2% (inactive)
Oc1cccc2ccc(/C=C/c3ccc(Br)s3)nc12 | 64.4% (active)
COc1cccc(OCC(O)CNC(=O)c2oc3c(C)c(C)ccc3c2C)c1 (stereo unspecified) | 95.6% (active)
CCn1nnnc1SCC(=O)c1ccc(C)cc1C | 16% (inactive)
O=[N+]([O-])c1ccc(N/N=C2/CCCCC2c2ccccn2)c([N+](=O)[O-])c1 (stereo unspecified) | -14.2% (inactive)
COc1ccc(C(=O)Nc2ccc3nc(N4CCCCC4)cc(C)c3c2)cc1OC | -7.43% (inactive)
CCCCN1C(N)=NC[C@@H]1CC1CCCCC1 | -9.84% (inactive)
COc1ccc(NC(=O)Nc2cccc3cccnc23)cc1 | 80.7% (active)
COc1ccc(N2CCN(C(=O)c3ccc4c(Cl)c5c(nc4c3)CCCC5)CC2)cc1 | -0.317% (inactive)
Cc1cc(C)c(NC(=O)CN2CCOCCOCCOCCOCC2)c(C)c1 | -4.6% (inactive)
CN(Cc1ccccc1F)C(=O)C(Cc1ccccc1)NC(=O)c1ccccc1 (stereo unspecified) | -9.94% (inactive)
S=c1[nH]nc(-c2cc(-c3ccccc3)n[nH]2)n1/N=C/c1c2ccccc2cc2ccccc12 | -3.75% (inactive)
Cc1c(Cl)cccc1NC(=O)CC1SC(=NCC2CCCO2)NC1=O (stereo unspecified) | -0.542% (inactive)
Cc1ccc(NC(=O)c2ccn(C(=O)Nc3ccccc3)n2)c(C)c1 | 8.66% (inactive)
CN1C(=O)/C(=N/OC(=O)c2ccccc2Br)c2ccccc21 | 20.2% (inactive)
COc1cc(SC)ccc1C(=O)Nc1cc(C)ccn1 | 62.6% (active)

Structure (SMILES) | inhibition
O=C(NC(=S)N1CCc2ccccc21)c1ccco1 | 7.02% (inactive)
COc1ccc2nc(NC(=O)NC3CCCCC3)sc2c1 | 0.352% (inactive)
Cn1c(Nc2cccc(Cl)c2)nc2ccccc21 | 21.9% (inactive)
CCCc1nc(N2CCN(C)CC2)c2sc(=S)n(-c3ccccc3)c2n1 | 8.07% (inactive)
CN(C)S(=O)(=O)c1ccc(N2CCCC2)c(C(=O)Nc2cccc(F)c2)c1 | -13.9% (inactive)
O=C(O)c1ccc(/C=C2\SC(=S)N(NC(=O)c3ccc(Br)cc3)C2=O)cc1 | -7.64% (inactive)
CCC1(CC)NC(=O)N(CC(=O)OCC(=O)c2cc(C)c(C)cc2C)C1=O | -10.6% (inactive)
Cc1sc(NC(=O)c2ccc3ncsc3c2)c(C(N)=O)c1C | 71.4% (active)
Cc1cc(N/C=C\C(=O)c2ccc(Cl)c(Cl)c2)no1 | -3.41% (inactive)
Cc1occc1C(=O)Nc1cccc(Cn2cccn2)c1 | -1.37% (inactive)
Fc1ccc(COc2cccc(-c3n[nH]c(=S)o3)c2)cc1 | -20.2% (inactive)
COC(=O)c1c(C)oc(C)c1S(=O)(=O)NCc1ccc(Cl)cc1 | -15.4% (inactive)
CCCc1ccc(OCCNC(=O)c2ccccc2Br)cc1 | 14.6% (inactive)
O=C(Nc1ccc(N2CCN(C(=O)c3ccccc3)CC2)c(Cl)c1)c1cccnc1 | 14.4% (inactive)
CCn1nc(C)c(CN2CCN(Cc3ccc(OC)c(C)c3C)C(CCO)C2)c1C (stereo unspecified) | -13.1% (inactive)
O=C(CCN1CCc2ccccc2C(O)(c2ccccc2)C1)c1ccc2c(c1)OCCO2 (stereo unspecified) | -26.4% (inactive)
O=C(O)CC(c1ccccc1F)N1Cc2ccccc2C1=O (stereo unspecified) | -11.5% (inactive)
Cc1ccnc(-n2sc3ccccc3c2=O)n1 | 2.11% (inactive)
Cc1ccc(-n2nc3ccc(NC(=O)/C=C/c4ccco4)cc3n2)cc1C | 10.8% (inactive)
CC(C)Cn1c(N)c(C(=O)NCc2cccs2)c2nc3ccccc3nc21 | 80.7% (active)
CC(C)n1c(NCc2c[nH]c3ccccc23)nc2ccccc21 | 9.71% (inactive)
COc1ccccc1C(=O)NCCC(=O)NC(C)CCc1ccccc1 (stereo unspecified) | -4.44% (inactive)
Cc1nc2ccccc2c(-c2ccccc2)c1C(=O)c1ccccc1 | -18.6% (inactive)
CCOC(=O)c1ccc(Nc2cc3ccccc3c(=O)[nH]2)cc1 | 85.9% (active)

From PubChem BioAssay AID2599 (Sanford-Burnham Center for Chemical Genomics, 2010)
